Measured values taken from PubChem BioAssay AID720582 (The Scripps Research Institute Molecular Screening Center, 2013).
The campaign covered roughly 370,000 compounds. About 2,300 (0.62%) were called active. The sample as a whole holds a higher share of actives than the screen did. Unmarked numbers belong to inactive results.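 The calls were made as follows: active = inhibition above a per-campaign cutoff equal to the mean of compounds falling between control-based bounds plus 3 SD (cut at about 20% in these data); inactive = the rest.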

What follows are molecules tested against Disintegrin and metalloproteinase domain-containing protein 10 (Homo sapiens) (UniProt O14672) (assay: human ADAM10 inhibitors, primary screen, biochemical, QFRET, HTS (AID 720582;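 also: 0% = DMSO wells while the 100% control is not disclosed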)). Conditions: recombinant ADAM10, EDANS/DABCYL FRET peptide cleavage, 3 h; at 7 µM; hits give high values.
Chain of Disintegrin and metalloproteinase domain-containing protein 10 (Homo sapiens) (O14672 214-748 limits assumed): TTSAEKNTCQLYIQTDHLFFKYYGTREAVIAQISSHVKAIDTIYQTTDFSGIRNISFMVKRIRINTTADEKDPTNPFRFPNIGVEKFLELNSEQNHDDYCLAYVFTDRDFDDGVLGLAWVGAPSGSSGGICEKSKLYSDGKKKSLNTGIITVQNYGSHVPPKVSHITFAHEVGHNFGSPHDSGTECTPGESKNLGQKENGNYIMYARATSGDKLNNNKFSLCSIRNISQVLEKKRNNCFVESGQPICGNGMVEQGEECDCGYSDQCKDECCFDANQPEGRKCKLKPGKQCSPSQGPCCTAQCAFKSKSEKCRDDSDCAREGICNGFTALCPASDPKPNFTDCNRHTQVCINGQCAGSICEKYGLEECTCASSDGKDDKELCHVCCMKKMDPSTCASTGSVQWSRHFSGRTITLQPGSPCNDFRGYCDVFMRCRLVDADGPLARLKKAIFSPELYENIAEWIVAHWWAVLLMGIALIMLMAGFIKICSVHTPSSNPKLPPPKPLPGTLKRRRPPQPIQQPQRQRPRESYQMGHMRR

| SMILES | inhibition |
| --- | --- |
| COc1cccc(N2CCN(CC(=O)N(C)Cc3ccc(F)cc3)CC2)c1 | -2.14% |
| O=C(NCCc1ccc(Cl)cc1Cl)c1cc([N+](=O)[O-])c[nH]c1=O | 20.1% (active) |
| CCN1C(=O)C(CC(=O)Nc2cc(C)ccc2C)SC1=Nc1ccc(S(N)(=O)=O)cc1 (stereo not drawn) | 3.57% |
| COc1cccc(CNC(C)C(=O)Nc2ccc(S(=O)(=O)N3CCCC3)cc2)c1 (stereo not drawn) | -0.95% |
| COc1ccc(C(=O)NNC(=S)NC(=O)c2ccccc2)cc1 | 24% (active) |
| COC(=O)C1CN(CC(C)C)CCS(=O)(=O)N1Cc1ccc(C)cc1 (stereo not drawn) | -14.6% |
| O=C(/C=C/c1ccc(F)cc1)NC(=S)NNC(=O)c1cccnc1 | 22.8% (active) |
| COc1cccc(NC(=O)C2C(c3ccccc3)C2(Cl)Cl)c1 (stereo not drawn) | 19.8% (active) |
| Cc1cccc(N2C(=O)N3[C@H](c4ccc(F)cc4)[C@@H]4C(=O)N(C5CCCCC5)C(=O)[C@@H]4[C@]3(Cc3ccccc3)C2=O)c1 | 5.39% |
| C[C@H]1[C@H](NC(=O)c2cccc(N(C)C)c2)CC[C@@]23CCCN2C(=O)CCC[C@@H]13 | -106% |
| O=C(C[C@H]1C(=O)N(c2ccc(F)c(F)c2)C[C@@H]1Cc1ccccc1)Nc1ccccc1 | 23.2% (active) |
| Cc1csc(NC(=O)CSc2nnc(-c3cccnc3)o2)n1 | -10.7% |
| N/C(Cc1ccc([N+](=O)[O-])cc1)=N\OC(=O)COc1ccc2ccccc2c1 | 29.3% (active) |
| Cc1ccc(C2CCN(C(=S)Nc3cccc(Cl)c3)C2)cc1 (stereo not drawn) | 8.61% |
| C=CCn1c(SCC(N)=O)nnc1-c1ccccc1OC | -8.66% |
| Cc1ccc(OCc2nc(C#N)c(N3CCCC3)o2)cc1 | -0.05% |
| CC(C)C(C#CC1CC1)N(Cc1ccc2c(c1)OCO2)C(N)=NC(=O)/C=C/c1cccc(C(F)(F)F)c1 (stereo not drawn) | -4.29% |
| O=C(N[C@@H](Cc1c[nH]c2ccccc12)C(=O)O)OCC1c2ccccc2-c2ccccc21 | -1.67% |
| CCOc1ccc(Br)cc1S(=O)(=O)Nc1ccc(S(=O)(=O)Nc2cc(C)on2)cc1 | -5.64% |
| CN1C[C@]2(C=C3CCCCC3n3c(=O)n(-c4ccccc4)c(=O)n32)N=C1NC(=O)c1ccccc1 (stereo partly drawn) | 5.49% |
| CNC(=O)C[C@H]1C(=O)N(c2ccc(OC)cc2)C[C@@H]1Cc1ccccc1 | -1.73% |

| SMILES | inhibition |
| --- | --- |
| COc1ccc(-n2c(COc3ccccc3)nnc2SCC(=O)Nc2ccc3c(c2)OCO3)cc1 | 2.97% |
| O=C(c1ccncc1)N1CC[C@H]2[C@H](CCCN2Cc2ccc(F)cc2)C1 | -25.2% |
| Cc1cc(C)nc(NC(=S)N2CCN(c3ccc(C(F)(F)F)cn3)CC2)c1 | -0.75% |
| Cc1ccc(C)c(NC(=O)CCS(=O)(=O)c2ccccc2)c1 | -11.5% |
| O=C1CC[C@@]23CCCN2C(=O)CCC[C@H]3[C@H]1Cc1ccccc1 | -4.62% |
| COC(=O)c1ccccc1-n1cc(COC(=O)NCCc2ccccc2)nn1 | -5.72% |
| COc1cccc(CNC(=O)CNS(=O)(=O)c2ccc3nc(C)sc3c2)c1OC | 4.07% |
| c1csc(-c2nnc(SCc3nc4ccccc4[nH]3)o2)c1 | -40.8% |
| COc1cccc(/C=C2\CC3(OC(C)=O)CCCN2C3)c1 (stereo not drawn) | 3.53% |
| Cc1ccc(C)c(NC(=S)NNC(=O)c2csc(C)c2)c1 | 24.9% (active) |
| CN(NS(=O)(=O)c1cccs1)c1ncc(C(F)(F)F)cc1Cl | -3.41% |
| CSCCC1NC2(C(=O)Nc3ccc(Cl)cc32)[C@@H]2C(=O)N(C3CCCC3)C(=O)[C@H]12 (stereo partly drawn) | 11.7% |
| COc1ccc(S(=O)(=O)N2CCN(C(C)C(=O)Nc3ccc(C(C)C)cc3)CC2)cc1 (stereo not drawn) | 26.6% (active) |
| COc1cccc(CC2(CO)CCCN(Cc3ccc(OC(F)F)cc3)C2)c1 (stereo not drawn) | 19.9% (active) |
| Cc1cnc(C(=O)OCC(=O)NCCCc2ccccc2)cn1 | -1.14% |
| CN(CCc1ccccc1)C(=O)Cn1nc(-c2ccccc2)ccc1=O | -9.95% |
| COCc1ccc(C(=O)N2CCc3c([nH]c4ccccc34)C2c2ccccn2)s1 (stereo not drawn) | 9.76% |
| O=C(CSc1nnc(-c2ccccc2)n1Cc1ccco1)Nc1ccccc1-c1ccccc1 | 15% |
| COC(=O)C1CN(Cc2ccc(F)cc2)CCS(=O)(=O)N1Cc1ccc(Cl)cc1 (stereo not drawn) | -0.23% |
| CC(C)(C)OC(=O)NCc1cc(F)ccc1/C=C/S(=O)(=O)NCCc1ccccc1 | 11.5% |
| CCS(=O)(=O)Nc1ccc(C2=NN(S(=O)(=O)c3ccc(F)cc3)C(c3ccco3)C2)cc1 (stereo not drawn) | 4.53% |

| SMILES | inhibition |
| --- | --- |
| C=CCN(C(=O)[C@@H](CCCC)[C@@H](O)c1ccc(Cl)cc1)c1ccccc1 | 11.4% |
| CCC(C(=O)OCC(=O)Nc1ccccc1-c1ccccc1)c1ccccc1 (stereo not drawn) | 20.3% (active) |
| Cc1ccc(S(=O)(=O)N2C[C@]3(O)C[C@@H]4C(=O)N(c5ccccc5)C(=O)[C@@H]4C[C@]3(OC(=O)NC3CC3)C2)cc1 | -2.91% |
| CCCCNC(=O)C[C@@H]1C(=O)N(CCc2ccc(Cl)cc2)C2=CCCC[C@]21C(=O)OCC | 1.59% |
| COc1cccc(CSc2nnc(-c3cccnc3)n2Cc2ccccc2)c1 | -11.6% |
| CCCC(=O)Nc1ccc(C(=O)NCCCn2ccnc2)cc1 | -4.06% |
| O=C(OCC(O)C(O)COC(=O)c1ccccc1)c1ccccc1 (stereo not drawn) | -1.65% |
| CCNC(=O)CN(c1ccc(C)cc1)S(=O)(=O)c1ccc(SC)cc1 | 2.9% |
| Cc1ccc(C)c(NS(=O)(=O)c2ccc(OCC(=O)NCc3cccnc3)cc2)c1 | 5.13% |
| CC(=O)Nc1ccc(N2C(=O)C3C4CC(=O)C(c5ccccc54)C3C2=O)cc1 (stereo not drawn) | -0.65% |
| COC(=O)C1=C(C)N(C)C(C)=C(C(=O)OC)C1c1cccc(Br)c1 | 1.25% |
| Cc1ccc(N2C(=O)N3[C@@H]4c5ccccc5OC[C@@H]4[C@@H](c4ccccc4)[C@@]3(C)C2=O)cc1 | 20.3% (active) |
| Cc1c(C=O)c2ccccc2n1CCOc1ccccc1 | 10.4% |
| CC[C@@H](CCC(=O)N(c1ccccc1)c1ccccc1)C1CC1 | -6.31% |
| CC(C)(C)N1C(=O)[C@H]2[C@@H](c3ccc(Br)cc3)N3C(=O)N(c4cccc(Cl)c4)C(=O)[C@@]3(C)[C@H]2C1=O | 33.8% (active) |
| CC(=O)N1CCc2cc(S(=O)(=O)NCCC(=O)N3CCCC3)ccc21 | -14% |
| O=C1CC[C@@H](COc2ccc3[nH]cc(-c4ccccc4)c3c2-c2ccccc2)N1 | -16.4% |
| COc1ccccc1C(=O)CSc1nnc(-c2ccccn2)n1-c1ccccc1 | -1.9% |
| Cc1ccc(S(=O)(=O)N2CCN(C(=O)COC(=O)CNC(=O)c3ccc(C(C)(C)C)cc3)CC2)c(C)c1 | -0.12% |
| COCCCNC(=S)N1CCN(c2nc(-c3cccc(OC)c3)cs2)CC1 | 9.71% |
| Cn1c(Cc2cccs2)nnc1SCC(=O)Nc1ccccc1 | -5.09% |

| SMILES | inhibition |
| --- | --- |
| COc1ccc([C@H]2CC(=O)C=C(c3ccc(CO)cc3)C2)cc1 | -0.95% |
| COc1cc(/C=N/n2c(C)n[nH]c2=S)ccc1OCc1ccccc1 | 20.3% (active) |
| Cc1ccc(C(=O)C2CCN(CC(=O)NCCC(C)C)CC2)cc1 | -6.22% |
| CC(C)C(=O)Nc1cccc(NC(=S)NC(=O)C(c2ccccc2)c2ccccc2)c1 | 21.2% (active) |
| COCCCNC(=O)C[C@H]1C[C@@]2(C(=O)OC)C(=C[C@H](C(C)(C)C)O[C@@H]2C)N(Cc2ccc(Cl)cc2Cl)C1=O | 8.61% |
| CC(C)c1ccc(S(=O)(=O)NC2CCCC2)cc1 | -3.8% |
| Cc1ccc(NC(=S)NNC(=O)CSc2nnc(SCc3ccccc3Cl)s2)cc1 | 17.8% |
| CCOc1cc(NC(=O)c2ccccc2C(=O)O)c(OCC)cc1NC(=O)c1ccccc1F | 26.7% (active) |
| COc1ccc(C(N)c2csc(NC(=O)Nc3cccc(C(F)(F)F)c3)n2)cc1 (stereo not drawn) | 25.5% (active) |
| O=C(Cc1ccc(Cl)c(Cl)c1)Nc1ccc(SC(F)F)cc1 | 24.6% (active) |
| COc1cc(C(=S)NCc2ccccc2)cc(Br)c1O | 10.6% |
| Cc1cc(=O)[nH]c(SCC(=O)Nc2ccc(Cl)cc2C)n1 | -0.31% |
| Cc1cc(C(=O)NNC(=S)NC(C)c2ccccc2)cs1 (stereo not drawn) | 9.44% |
| O=S(=O)(Nc1ccc(Oc2ncccn2)c(Cl)c1)c1ccc(F)cc1 | 7.14% |
| CC(C)(C)OC(=O)CNC(=O)c1[nH]cnc1C(=O)N[C@@H](Cc1ccccc1)C(=O)OCc1ccccc1 | 27% (active) |
| CC(C)(C)NC(=O)C(c1cccnc1)N(C(=O)c1cnco1)c1ccc(C(C)(C)C)cc1 (stereo not drawn) | -5.34% |
| CC(C)CNC(=O)OCc1cn(Cc2ccc(F)cc2)nn1 | 2.74% |
| NS(=O)(=O)c1ccc(NC(=O)COC(=O)C2(c3ccc(F)cc3)CCCC2)cc1 | 13% |
| CCC(C)(C)c1ccc(Oc2ccc(NC(=O)COC(=O)C3=COCCO3)cc2)cc1 | 35.7% (active) |
| O=C(COC(=O)Cc1ccc(Br)cc1)Nc1ccc(N2CCOCC2)cc1 | -15.2% |
